# From PubChem BioAssay
# Records with an inconclusive call do not appear. Activity calls are given as the source filed them. Unless noted, the rule behind the calls is not given here.
# Key:
# [1] = rapamycin-like changes in RPL19A-GFP expression – cell-based, S. cerevisiae, multiplex flow cytometry, primary screen (AID 1862; in the data active = percent of DMSO control GFP below about 86%;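 note: lower values mimic rapamycin by blocking the RPL19A rise seen in DMSO cells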); conditions: S. cerevisiae RPL19A-GFP strain, flow cytometry fluorescence, 3 h; at 10 µM; stronger effect = lower value
# [2] = TOR pathway GLN3 branch reporter MEP2-GFP changes – S. cerevisiae, multiplex flow cytometry, primary screen (AID 1867;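 active = GFP response, as percent of the DMSO control, above the screen-wide mean plus 3 SD, about 139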;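 note: median GFP channel fluorescence of barcode-gated MEP2-GFP cells measured by flow cytometry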); conditions: S. cerevisiae MEP2-GFP strain, 3 h, at 10 µM, stronger effect = higher value
# [3] = TOR pathway RTG branch CIT2 reporter changes – S. cerevisiae, GFP fusion, multiplex flow cytometry, primary screen (AID 1870;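 active = percent response above a set limit, the screen-wide mean plus 3 SD, cut at about 130% in these data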;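 note: barcoded CIT2-GFP strain pooled with four other GFP strains with rapamycin as positive control; median GFP fluorescence per well over plate mean of DMSO wells so 100% = DMSO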); conditions: S. cerevisiae CIT2-GFP expression, 3 h, at 10 µM, stronger effect = higher value
# [4] = TOR pathway LAP4-GFP level changes – S. cerevisiae, multiplex flow cytometry, primary screen (AID 1873;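 active = GFP signal, as percent of the solvent control, above the screen mean plus 3 SD, about 149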); conditions: S. cerevisiae LAP4-GFP expression, 3 h, at 10 µM, stronger effect = higher value
# [5] = yeast AGP1-GFP level changes, GLN3 branch – cell-based, multiplex flow cytometry, S. cerevisiae, primary screen (AID 1887;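 active = GFP signal above the screen-wide mean plus 3 SD, that is over about 124.5% of the solvent control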;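 note: AGP1-GFP fusion strain of S. cerevisiae within a five-strain barcoded multiplex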); conditions: 3 h, at 10 µM, stronger effect = higher value
# [6] = reduced mouse 2C T cell binding to pMHC/ICAM-1 vesicles – MLPCN validation set, flow cytometry, LFA-1/ICAM-1 modulator project, pilot screen (AID 2523;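 active = response below a set limit, under 55% cells CD8-positive and vesicle-bound, and CD8 cells' 90th-percentile brightness under 279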;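 for vesicle binding response: mean PE anti-B7-1 fluorescence of CD8+ cells relative to row control; 100% = QL9-loaded vesicles with DMSO vehicle in the same plate row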); conditions: 2C mouse CD8+ T cells, at 7 µM, stronger effect = lower value; double positive events: measured here: CD8+/vesicle+ event percentage
# [7] = biological target: Integrin beta-1 (Homo sapiens) + Integrin alpha-4 (Homo sapiens) (UniProt P13612+P05556); experiment: alpha4beta1 integrin LIBS antibody binding reduction – U937 cells, HUTS-21 mAb, flow cytometry, validation set, VLA-4 allosteric modulator project, pilot screen (AID 2674;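 active = inhibition above 50%, about 3 SD of the validation set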;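 note: antibody binding induced by the VLA-4 ligand LDV present at three times its Kd; 0% = LDV ligand with antibody and no compound and 100% = antibody without LDV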); conditions: HUTS-21 LIBS mAb binding, at 6.7 µM, stronger effect = higher value
# Sequence of Integrin beta-1 (Homo sapiens) + Integrin alpha-4 (Homo sapiens) (P05556 whole entry, looked up): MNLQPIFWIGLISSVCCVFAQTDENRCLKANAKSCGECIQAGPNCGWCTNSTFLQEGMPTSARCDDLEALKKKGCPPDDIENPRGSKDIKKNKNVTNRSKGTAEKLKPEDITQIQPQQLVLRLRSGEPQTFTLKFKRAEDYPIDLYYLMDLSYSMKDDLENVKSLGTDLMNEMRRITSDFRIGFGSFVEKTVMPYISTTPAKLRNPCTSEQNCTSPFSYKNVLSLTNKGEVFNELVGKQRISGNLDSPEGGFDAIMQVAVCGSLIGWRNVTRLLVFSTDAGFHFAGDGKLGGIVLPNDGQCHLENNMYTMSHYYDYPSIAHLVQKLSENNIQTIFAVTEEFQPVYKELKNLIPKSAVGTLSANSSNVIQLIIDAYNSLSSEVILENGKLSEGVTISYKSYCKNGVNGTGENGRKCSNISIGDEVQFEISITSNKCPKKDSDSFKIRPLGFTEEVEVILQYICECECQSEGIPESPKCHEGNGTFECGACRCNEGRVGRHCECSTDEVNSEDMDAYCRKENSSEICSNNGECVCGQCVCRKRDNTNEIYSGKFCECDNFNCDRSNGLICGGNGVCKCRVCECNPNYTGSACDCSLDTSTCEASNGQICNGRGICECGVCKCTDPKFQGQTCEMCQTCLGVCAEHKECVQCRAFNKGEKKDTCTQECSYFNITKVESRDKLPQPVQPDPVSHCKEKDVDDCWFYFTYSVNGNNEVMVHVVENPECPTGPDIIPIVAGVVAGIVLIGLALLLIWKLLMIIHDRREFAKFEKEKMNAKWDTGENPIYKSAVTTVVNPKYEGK
# Sequence of Integrin beta-1 (Homo sapiens) + Integrin alpha-4 (Homo sapiens) (P13612 whole entry, looked up): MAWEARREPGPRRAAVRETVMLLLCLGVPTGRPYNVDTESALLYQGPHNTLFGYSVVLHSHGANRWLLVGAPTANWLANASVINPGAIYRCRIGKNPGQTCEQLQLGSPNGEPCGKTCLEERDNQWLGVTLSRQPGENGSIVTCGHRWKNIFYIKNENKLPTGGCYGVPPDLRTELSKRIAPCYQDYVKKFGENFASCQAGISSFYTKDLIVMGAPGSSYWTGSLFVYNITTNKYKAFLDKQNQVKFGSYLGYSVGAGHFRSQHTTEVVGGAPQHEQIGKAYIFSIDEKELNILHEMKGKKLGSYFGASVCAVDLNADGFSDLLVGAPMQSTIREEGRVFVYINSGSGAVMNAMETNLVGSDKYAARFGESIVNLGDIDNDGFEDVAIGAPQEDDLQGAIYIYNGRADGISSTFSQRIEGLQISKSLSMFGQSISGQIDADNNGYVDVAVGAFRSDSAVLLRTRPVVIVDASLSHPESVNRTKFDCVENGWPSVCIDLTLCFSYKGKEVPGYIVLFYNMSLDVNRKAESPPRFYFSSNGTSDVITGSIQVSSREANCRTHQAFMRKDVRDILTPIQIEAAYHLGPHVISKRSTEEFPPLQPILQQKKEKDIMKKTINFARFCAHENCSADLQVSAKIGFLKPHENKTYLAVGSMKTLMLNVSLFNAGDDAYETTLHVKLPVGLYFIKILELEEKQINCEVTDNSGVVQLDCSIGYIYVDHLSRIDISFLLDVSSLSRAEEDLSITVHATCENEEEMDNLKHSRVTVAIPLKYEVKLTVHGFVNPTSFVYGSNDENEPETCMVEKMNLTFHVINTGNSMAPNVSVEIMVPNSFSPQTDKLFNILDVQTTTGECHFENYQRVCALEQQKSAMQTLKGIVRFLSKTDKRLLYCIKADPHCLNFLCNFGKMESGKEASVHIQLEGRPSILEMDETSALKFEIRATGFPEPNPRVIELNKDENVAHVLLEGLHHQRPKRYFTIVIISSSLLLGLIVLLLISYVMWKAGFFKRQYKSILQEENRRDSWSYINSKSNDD
# [8] = calorie-restriction mimetic ROS inhibitors, yeast – validation compound set, pilot screen (AID 2706;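 active = superoxide response below 65% of plate, a cut near 3 SD across the whole screen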;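 note: yeast exposed to compound for one week at 30 degrees C before staining; 100% = mean of all compound wells on the same plate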); conditions: S. cerevisiae aging, superoxide DHE fluorescence; at 10 µM; stronger effect = lower value
# [9] = biological target: Beta-adrenergic receptor kinase 1 (Homo sapiens) (UniProt P25098); experiment: GRK2 binders displacing RNA aptamer, biochemical, validation, human GRK2, bead flow cytometry (AID 488806;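 active = aptamer binding inhibition above 30%, about 3 SD of noise from non-fluorescent compounds; inactive = inhibition at or below 30%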); conditions: bead-bound GRK2, FAM-aptamer displacement, at 10 µM, stronger effect = higher value
# Sequence of Beta-adrenergic receptor kinase 1 (Homo sapiens) (P25098 whole entry, looked up): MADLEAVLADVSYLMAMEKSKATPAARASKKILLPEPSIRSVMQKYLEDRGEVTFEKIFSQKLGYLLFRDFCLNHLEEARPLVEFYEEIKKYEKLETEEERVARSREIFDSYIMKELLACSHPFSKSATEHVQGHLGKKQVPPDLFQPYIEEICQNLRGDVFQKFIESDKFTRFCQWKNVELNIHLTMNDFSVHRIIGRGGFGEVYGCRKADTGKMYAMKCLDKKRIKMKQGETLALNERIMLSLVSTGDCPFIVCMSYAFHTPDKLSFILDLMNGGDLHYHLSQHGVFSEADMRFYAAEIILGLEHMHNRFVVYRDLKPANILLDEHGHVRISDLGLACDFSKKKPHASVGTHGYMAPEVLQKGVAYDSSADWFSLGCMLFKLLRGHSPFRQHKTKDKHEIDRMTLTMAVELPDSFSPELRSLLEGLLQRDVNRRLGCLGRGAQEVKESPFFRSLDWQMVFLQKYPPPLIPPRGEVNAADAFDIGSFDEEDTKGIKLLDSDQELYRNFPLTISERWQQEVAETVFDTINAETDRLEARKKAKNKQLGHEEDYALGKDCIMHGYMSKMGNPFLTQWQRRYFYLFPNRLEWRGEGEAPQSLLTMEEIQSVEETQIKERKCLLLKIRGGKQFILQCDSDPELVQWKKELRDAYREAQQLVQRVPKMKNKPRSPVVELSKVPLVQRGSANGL
# [10] = biological target: Beta-2 adrenergic receptor (Homo sapiens) (UniProt P07550); experiment: agonist-induced loss of surface beta2AR – cell-based, FAP fluorogen, flow cytometry, validation set, pilot screen (AID 504459;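 active = percent response above 42, roughly 3 SD of non-fluorescent test compounds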;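 note: agonist-driven loss of surface beta2AR via internalization measured by FAP dye flow cytometry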); conditions: Am2.2-beta2AR cells, at 10 µM, stronger effect = higher value
# Sequence of Beta-2 adrenergic receptor (Homo sapiens) (P07550 whole entry, looked up): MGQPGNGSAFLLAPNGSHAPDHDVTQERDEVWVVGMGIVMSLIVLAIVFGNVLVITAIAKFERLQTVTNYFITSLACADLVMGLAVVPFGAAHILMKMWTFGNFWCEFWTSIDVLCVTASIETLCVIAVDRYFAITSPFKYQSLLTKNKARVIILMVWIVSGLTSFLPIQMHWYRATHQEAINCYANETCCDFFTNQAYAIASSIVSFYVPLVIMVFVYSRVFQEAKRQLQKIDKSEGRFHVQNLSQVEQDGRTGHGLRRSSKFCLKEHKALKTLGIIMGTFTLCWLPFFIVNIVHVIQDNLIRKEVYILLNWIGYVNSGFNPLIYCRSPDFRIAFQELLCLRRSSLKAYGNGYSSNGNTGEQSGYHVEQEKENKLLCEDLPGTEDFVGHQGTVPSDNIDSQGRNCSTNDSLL
# [11] = biological target: AP-2 complex subunit beta (Homo sapiens) (UniProt P63010); experiment: beta-arrestin/AP2 interaction blockers – biochemical, validation set, GST-AP2 beads, flow cytometry, pilot screen (AID 504541;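 active = inhibition above 54%, about 3 SD of non-fluorescent compounds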;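 note: AP2 carries R879A mutation and is captured from E. coli lysate; bead-bound FITC arrestin peptide fluorescence measuring arrestin peptide binding to AP2; 0% = DMSO wells and 100% = excess unlabeled arrestin peptide control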); conditions: FITC arrestin peptide, at 10 µM, stronger effect = higher value
# Sequence of AP-2 complex subunit beta (Homo sapiens) (P63010 whole entry, looked up, one chain of several): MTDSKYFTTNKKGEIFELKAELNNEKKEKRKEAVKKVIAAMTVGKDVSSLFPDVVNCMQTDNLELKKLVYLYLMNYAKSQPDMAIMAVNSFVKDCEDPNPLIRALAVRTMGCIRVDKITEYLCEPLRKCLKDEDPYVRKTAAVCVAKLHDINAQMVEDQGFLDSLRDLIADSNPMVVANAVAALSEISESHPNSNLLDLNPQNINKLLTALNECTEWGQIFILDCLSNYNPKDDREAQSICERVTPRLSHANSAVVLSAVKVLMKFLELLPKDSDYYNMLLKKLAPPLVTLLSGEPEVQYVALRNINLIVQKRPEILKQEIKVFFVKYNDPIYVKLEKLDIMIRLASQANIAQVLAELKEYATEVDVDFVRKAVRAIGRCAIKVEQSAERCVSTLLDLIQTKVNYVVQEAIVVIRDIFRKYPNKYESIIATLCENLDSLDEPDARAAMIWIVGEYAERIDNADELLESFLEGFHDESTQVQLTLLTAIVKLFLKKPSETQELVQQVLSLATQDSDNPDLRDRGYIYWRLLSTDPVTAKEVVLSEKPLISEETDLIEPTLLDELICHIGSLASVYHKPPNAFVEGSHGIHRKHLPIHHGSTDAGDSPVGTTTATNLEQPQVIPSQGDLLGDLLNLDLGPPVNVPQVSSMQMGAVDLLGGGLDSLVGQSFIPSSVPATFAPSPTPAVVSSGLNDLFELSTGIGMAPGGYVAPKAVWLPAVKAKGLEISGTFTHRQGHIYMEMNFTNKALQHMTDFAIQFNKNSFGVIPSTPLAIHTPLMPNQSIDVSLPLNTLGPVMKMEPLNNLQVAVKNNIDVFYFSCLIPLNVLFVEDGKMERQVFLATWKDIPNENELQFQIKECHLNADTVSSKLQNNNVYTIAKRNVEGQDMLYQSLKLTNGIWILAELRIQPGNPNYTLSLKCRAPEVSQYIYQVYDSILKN
# [12] = cytosolic pH regulators acting via V-ATPase – S. cerevisiae, pHLuorin, HTS validation (AID 504600; in the data active = response above about 15%;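 note: plate controls were DMSO for no effect and reference compound for full effect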); conditions: V-ATPase proton transport, at 10 µM, stronger effect = higher value
# [13] = system: anti-desmoglein-3 scFv antibody binding to human DSG3; experiment: blockers of pathogenic pemphigus antibody–desmoglein-3 binding – biochemical, validation compound set, bead-based, flow cytometry, pilot screen (AID 588368;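 active = binding below the plate cutoff, the plate median minus 3 SD, with a reading above zero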;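 note: signal is the median channel fluorescence of bead-bound GFP antibody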); conditions: Protein G beads, DSG3-Fc, scFv-GFP binding, at 10 µM, stronger effect = lower value
# [14] = system: Botulinum neurotoxin type F light chain protease (Clostridium botulinum); experiment: Clostridium botulinum type F light chain protease inhibitors, microsphere substrate cleavage, validation (AID 588459); conditions: multiplex microsphere protease substrate cleavage assay, flow cytometry; at 10 µM; stronger effect = higher value
# [15] = biological target: Botulinum neurotoxin type A (Clostridium botulinum) (UniProt P0DPI0); experiment: BoNT/A light chain protease inhibitors, biochemical, multiplex microsphere flow cytometry, validation set (AID 588460); conditions: at 10 µM, stronger effect = higher value
# [16] = biological target: Lethal factor (Bacillus anthracis) (UniProt P15917); experiment: Bacillus anthracis lethal factor inhibition, microsphere flow cytometry protease assay, validation at 10 µM (AID 588461); conditions: multiplex microsphere protease cleavage assay, stronger effect = higher value
# Sequence of Lethal factor (Bacillus anthracis) (P15917 whole entry, looked up): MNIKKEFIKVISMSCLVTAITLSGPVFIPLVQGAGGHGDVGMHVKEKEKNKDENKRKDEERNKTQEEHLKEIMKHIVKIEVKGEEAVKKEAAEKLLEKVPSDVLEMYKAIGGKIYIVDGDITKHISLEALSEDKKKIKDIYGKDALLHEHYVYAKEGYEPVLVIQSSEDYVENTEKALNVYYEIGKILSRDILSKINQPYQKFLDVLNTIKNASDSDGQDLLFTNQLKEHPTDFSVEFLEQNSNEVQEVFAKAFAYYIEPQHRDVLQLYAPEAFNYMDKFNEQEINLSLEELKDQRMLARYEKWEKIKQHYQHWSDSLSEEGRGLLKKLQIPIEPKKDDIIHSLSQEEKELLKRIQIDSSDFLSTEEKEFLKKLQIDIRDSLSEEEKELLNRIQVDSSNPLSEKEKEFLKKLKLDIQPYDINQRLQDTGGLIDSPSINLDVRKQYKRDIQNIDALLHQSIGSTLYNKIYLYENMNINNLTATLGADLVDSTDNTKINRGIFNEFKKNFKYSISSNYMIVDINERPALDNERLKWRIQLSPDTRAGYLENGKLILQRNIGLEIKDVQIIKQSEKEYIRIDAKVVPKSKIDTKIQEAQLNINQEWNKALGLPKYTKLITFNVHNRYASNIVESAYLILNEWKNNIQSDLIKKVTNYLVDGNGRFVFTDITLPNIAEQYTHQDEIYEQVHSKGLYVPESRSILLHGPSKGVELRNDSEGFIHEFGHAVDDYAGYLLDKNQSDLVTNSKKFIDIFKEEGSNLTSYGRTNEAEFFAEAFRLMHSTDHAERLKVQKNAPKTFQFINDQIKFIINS
# [17] = Nile Red efflux blockade in pump-expressing yeast – validation compound set, multiplex, phenotypic, pilot screen (AID 588506;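 active = efflux inhibition above 0.42, the validation set average plus 4 SD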;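 note: Nile Red retained in cells so higher fluorescence means more efflux inhibition; 0 = negative control wells and 1 = enniatin B 25 µM full block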); conditions: S. cerevisiae pump-expressing triplex, Nile Red efflux flow cytometry; at 10 µM; stronger effect = higher value
# [18] = biological target: ATP-binding cassette sub-family B member 6 (Homo sapiens) (UniProt Q9NP58); experiment: blockers of ABCB6-driven porphyrin uptake – K562-ABCB6 cells, flow cytometry, validation set, pilot screen (AID 588550;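 active = inhibition above the screen-wide mean plus 3 SD, about 51%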;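 note: 0% = DMSO wells and 100% = benzethonium chloride 70 µM positive control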); conditions: K562-ABCB6 porphyrin accumulation, 1 h, at 10 µM, stronger effect = higher value
# [19] = AML differentiation inducers, ER-HoxA9 marrow cells – cell-based, GFP/MAC1 double positive, flow cytometry, validation set, primary screen (AID 588685;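 active = differentiation response of at least 50%, scaled between solvent and reference control, from cells with both markers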;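 note: compound exposure lasts four days before antibody staining and flow analysis; 0% = DMSO wells and 100% = 5 µM fulvestrant positive control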); conditions: stronger effect = higher value
Compound,percent of DMSO control GFP [1],GFP response vs DMSO [2],percent response of DMSO control [3],GFP response vs DMSO [4],"GFP response, % of DMSO [5]",double positive events [6],vesicle binding response [6],inhibition [7],superoxide response (% of plate) [8],aptamer binding inhibition [9],response [10],inhibition [11],response [12],binding (% of control) [13],inhibition [14],inhibition [15],inhibition [16],efflux inhibition (fraction of control) [17],inhibition [18],differentiation response [19]
C[N+]1(C)CCOC(O)(c2ccc(-c3ccc(C4(O)C[N+](C)(C)CCO4)cc3)cc2)C1 (centres undefined),94.6% (inactive),126% (inactive),101% (inactive),76.5% (inactive),88% (inactive),64.9%,192% (inactive),9.37% (inactive),113% (inactive),-3% (inactive),-10.1% (inactive),1.77% (inactive),2.1% (inactive),101% (inactive),1.7% (inactive),0.1% (inactive),0.5% (inactive),0.19 (inactive),15% (inactive),2.46% (inactive)
C[C@H]1CCCC(=O)CCC/C=C/c2cc(O)cc(O)c2C(=O)O1,102% (inactive),104% (inactive),96% (inactive),96.5% (inactive),98.3% (inactive),57.4%,138% (inactive),-0.31% (inactive),102% (inactive),3% (inactive),2.24% (inactive),-2.22% (inactive),0.54% (inactive),99% (inactive),5.6% (inactive),0.5% (inactive),0.4% (inactive),-0.09 (inactive),3% (inactive),-5.68% (inactive)
CC[C@]12C=CCN3CCC4(c5cc(Br)c(OC)cc5N(C)C4[C@@](O)(C(=O)OC)[C@@H]1OC(C)=O)C32 (some centres undefined),88.9% (inactive),130% (inactive),96.6% (inactive),84.2% (inactive),90.5% (inactive),48.2%,18.6% (active),29.7% (inactive),95.7% (inactive),5% (inactive),-10.3% (inactive),-7.24% (inactive),5.2% (inactive),109% (inactive),2.5% (inactive),1.6% (inactive),-5.6% (inactive),0.23 (inactive),10% (inactive),0% (inactive)
C[C@@]1(CO)[C@H](O)CC[C@@]2(C)[C@H]1CC[C@H]1C[C@@H]3C[C@@]12CC[C@]3(O)CO,105% (inactive),106% (inactive),102% (inactive),103% (inactive),99.3% (inactive),62.9%,225% (inactive),17.7% (inactive),102% (inactive),0% (inactive),0.18% (inactive),54.5% (active),3.03% (inactive),100% (inactive),4.1% (inactive),1% (inactive),-0.5% (inactive),-0.04 (inactive),6% (inactive),-1.65% (inactive)
O=c1c2ccccc2[se]n1-c1ccccc1,99.6% (inactive),94.6% (inactive),110% (inactive),94.4% (inactive),99.2% (inactive),57.5%,111% (inactive),15.4% (inactive),120% (inactive),5% (inactive),12.7% (inactive),116% (active),-0.76% (inactive),9.72% (active),33.2% (active),92.6% (active),-9.3% (inactive),37.3 (active),5% (inactive),0.41% (inactive)
CC12CCC3C(CC=C4CC(O)CCC43C)C1C/C(=C\c1cccc(F)c1)C2=O (centres undefined),98.2% (inactive),103% (inactive),95.1% (inactive),113% (inactive),102% (inactive),63.9%,171% (inactive),-7.08% (inactive),100% (inactive),3% (inactive),-8.92% (inactive),9.38% (inactive),-4.42% (inactive),98.7% (inactive),-0.7% (inactive),-0.1% (inactive),-1.4% (inactive),-0.13 (inactive),-1% (inactive),2.89% (inactive)
OCc1cnc[nH]1,103% (inactive),109% (inactive),98.9% (inactive),101% (inactive),99.4% (inactive),62.2%,4490% (inactive),11% (inactive),104% (inactive),0% (inactive),-1.18% (inactive),3.29% (inactive),1.03% (inactive),97.4% (inactive),0.1% (inactive),-0.3% (inactive),1.2% (inactive),-0.01 (inactive),-11% (inactive),-10.5% (inactive)
CC1CCC[C@H](O)CCCCCc2cc(O)cc(O)c2C(=O)O1 (some centres undefined),102% (inactive),99.7% (inactive),106% (inactive),114% (inactive),109% (inactive),62.7%,174% (inactive),19% (inactive),111% (inactive),-3% (inactive),-2.64% (inactive),-18.8% (inactive),6.16% (inactive),106% (inactive),-0.6% (inactive),0.6% (inactive),-2.4% (inactive),0.69 (active),-7% (inactive),-4.57% (inactive)
CC(C)NC(C)C(=O)c1ccc2ccccc2c1 (centres undefined),104% (inactive),99.6% (inactive),98.6% (inactive),113% (inactive),107% (inactive),63.7%,278% (inactive),-0.43% (inactive),121% (inactive),1% (inactive),14.8% (inactive),-7.53% (inactive),3.67% (inactive),98.4% (inactive),1.8% (inactive),2% (inactive),1.1% (inactive),-0.28 (inactive),106% (active),108% (active)
CC(Cc1ccccc1)NCC(=O)Nc1cc(N(C)C)nc2ccccc12 (centres undefined),101% (inactive),107% (inactive),93.9% (inactive),105% (inactive),103% (inactive),52.9%,191% (inactive),-40.4% (inactive),93.7% (inactive),5% (inactive),,-8.4% (inactive),-1.24% (inactive),99.3% (inactive),11.6% (inactive),6.4% (inactive),0.6% (inactive),-0.31 (inactive),8% (inactive),-18% (inactive)
